# Data taken from ChEMBL document CHEMBL3988442, “University of Dundee, Small-Polar-MMV Screening Library” (2021).
# In all, about 48,000 compounds went through this assay and about 13,000 (27%) showed an effect of 50% or more. The list shows a part of the results.
# System: Wolbachia pipientis
# Assay: Anti-Wolbachia Cell-Based Screen
# Type: functional
# Design: scale not given: in the data most compounds retested in dose-response had high values
# Settings: 5 µM
row,SMILES,Percent Effect [%]
1,O=C(C1CCC1)N1CCN(Cc2ccc(F)cc2)[C@H]2CS(=O)(=O)C[C@H]21,11.26
2,CCCOCCn1ncc(N2CCCC2)cc1=O,0.2704
3,N[C@@H]1CC[C@H](C(=O)NCCn2cc(Cl)cn2)C1,-5.887
4,Cc1ccc(S(=O)(=O)NC(C)(C)CN)c(F)c1.Cl,-7.288
5,CC(c1nc(C2CC2)no1)N(C)Cc1ccc(C#N)cc1 (centres undefined),15.66
6,Cc1ccc(C2CCCN(S(C)(=O)=O)C2)nc1 (centres undefined),144.7
7,CN(Cc1cccc2cccnc12)C1CCS(=O)(=O)C1.O=C(O)CC(O)(CC(=O)O)C(=O)O (centres undefined),164.7
8,CCOc1ccc2[nH]c(=O)c(CN(C)CCc3cn[nH]c3)cc2c1,-1.744
9,CNc1cncc(C2CCCN2C(=O)CCn2ccnc2C(C)C)n1 (centres undefined),103
10,O=S(=O)(Cc1ccccc1)NCC1CCCN(Cc2cccs2)C1 (centres undefined),-20.75
11,Cc1n[nH]c(C)c1C1CCCN1C(=O)NCCSC(C)(C)C (centres undefined),-9.308
12,O=C(CNC(=O)c1c[nH]c2ccccc12)NCCCn1ccnc1,13.72
13,Cn1cc(N2CC3(CCN(Cc4cccs4)CC3)OCC2=O)cn1.O=C(O)C(F)(F)F,13.04
14,O=C(c1cccc(-n2cccn2)c1)N1CCCOC(CN2CCCC2)C1 (centres undefined),2.221
15,O=C1N(Cc2ccccc2)C[C@H]2CN(Cc3ccccc3Cl)CCN12,-1.651
16,CN(CC1(CO)CCOCC1)[C@@H]1c2ccccc2C2(CCNCC2)[C@H]1O,1.582
17,CC(Cn1cccn1)NC(=O)Nc1ccc(N(C)C)nc1 (centres undefined),1.644
18,CC(C)c1cc(C(=O)N[C@H]2CN(C3CCOCC3)C[C@@H]2C2CC2)no1,-8.943
19,CCn1ccnc1CN1CCCN(C(=O)C2(C#N)CCCCC2)CC1,-5.352
20,CCn1cncc1C1CC(=O)Nc2c1c(C)nn2-c1ccc(C)cc1 (centres undefined),-3.451

row,SMILES,Percent Effect [%]
1,Cc1nc2c(c(N(C)C)n1)CCN(C(=O)CN1CCC(O)CC1)C2,-29.43
2,COc1cc(NC2CCCN(c3ncccc3C#N)C2)cc(OC)c1 (centres undefined),118.7
3,Cc1cc(=O)[nH]c(SC(C)C(=O)N2CCC(NS(C)(=O)=O)CC2)n1 (centres undefined),-6.463
4,CCS(=O)(=O)N(C)c1ccc(C(=O)N2CCCC(C)C2)cc1 (centres undefined),-1.245
5,COc1ccc(F)cc1CSCC(=O)N(C)CCC#N,-1.773
6,Cn1c(=O)ccn(CC(=O)N2CCCC(n3cccn3)C2)c1=O (centres undefined),-17.99
7,Cn1cc(C(=O)N2CCC(c3cc(CCO)n(C)n3)C2)cn1 (centres undefined),181.5
8,O=C(NCCc1nccs1)C1CCCN(Cc2ccco2)C1 (centres undefined),-29.34
9,Cc1ccc(N2CCCc3sc(C(=O)NCc4ccncc4)nc32)nn1,-3.066
10,Cc1nnc(NC(=O)NCc2ccnc(N(C)C)c2)s1,99.1
11,CC(C)OCCCNC(=O)CSc1nnc(OC(C)C)s1,-7.044
12,CCc1nc2ccccc2c(=O)n1CC1(O)CCN(C(=O)C2CC2)CC1.Cl,111.9
13,COc1ccccc1CN(Cc1cccnc1)Cc1c[nH]c(C)n1,-35.67
14,CCc1nc(CNC(=O)C2CCC(=O)N(Cc3ccccc3F)C2)no1 (centres undefined),-29.1
15,Cc1ccc(-c2ccnc(N(C)CC3CCCN3C)n2)c(C)n1 (centres undefined),123
16,CN(C)Cc1ccnc(C2CN(Cc3nccs3)CCO2)n1 (centres undefined),100.5
17,CCOC(=O)N1CCC(Oc2ccc(C(F)(F)F)cn2)CC1,91.75
18,O=C(Nc1ccccc1)c1ccc(NCc2nccs2)nn1,3.378
19,CC(C)OCc1ccccc1CNC(=O)C(C)(C)C,99.75
20,CNC(=O)CC1CC2(CCN(Cc3nccs3)CC2)c2ccccc21.O=C(O)C(F)(F)F (centres undefined),-2.085

row,SMILES,Percent Effect [%]
1,COc1ccccc1CN(C)C(=O)CN1C(=O)OC[C@@H]1c1ccccc1,-5.71
2,Cc1ccc(C(=O)NCC2COCCO2)c(=O)[nH]1 (centres undefined),4.795
3,O=C(Cc1cccs1)N1CCCC(CNS(=O)(=O)Cc2ccccc2)C1 (centres undefined),-8.788
4,COc1ccc(CN(C)c2nc3c(cnn3C)c(=O)[nH]2)c(OC)c1,-2.005
5,COCC(=O)N1CCCC1c1cc(N2CCN(C(C)=O)CC2)cc(C)n1 (centres undefined),110.9
6,CS(=O)(=O)N1CCN(C(=O)c2[nH]c3ccc(Cl)cc3c2Cl)CC1,-22.4
7,NC(=O)CN1CCC(NC(=O)c2ccn(-c3cccc(F)c3)n2)CC1,-0.7272
8,Cc1nc(C)n(CC2CCCN(Cc3cccnc3)C2)n1 (centres undefined),89.08
9,Cc1ccc(CN2CC[C@@H]3CN(S(C)(=O)=O)CCO[C@@H]3C2)o1,-7.086
10,CCn1cnnc1CNC(=O)N(C)Cc1ccc(F)c(F)c1,-10.5
11,Cc1cc(NC(=O)N2CCN(C)CC2C)n(Cc2ccccc2)n1 (centres undefined),-3.69
12,CCc1cnc(NCCSc2cnn[nH]2)nc1,4.76
13,c1ccc(CCCN2CCN(CCn3cncn3)CC2)cc1,3.655
14,Cc1ccc(-c2ccsc2C(=O)NC2CCS(=O)(=O)C2)cc1 (centres undefined),-8.809
15,Cc1noc([C@@H]2C[C@H](NC(=O)Nc3ccccc3)CN2C)n1,1.901
16,Cc1cnn(CC2CCCN2C(=O)c2cccnc2-n2cncn2)c1 (centres undefined),106.4
17,CN(C)C(=O)N1CC2(CCOCC2)c2cc(NS(=O)(=O)C3CC3)ccc21,-3.56
18,O=C(c1ccnnc1)N1CCc2ncnc(C3CCOC3)c2CC1 (centres undefined),-19.12
19,CCCOC1CCCN(C(=O)c2cc(CN(CC)CC)c(CC)o2)C1 (centres undefined),92.62
